Rows were chosen to be rich in hits. Some 4% of all compounds tested hit in one or more screens of this group.
EBV LMP1 NFkB: EBV LMP1-driven NF-kappaB luciferase reporter inhibitors, primary screen, cell-based, luminescence, single point; inhibition, % at 12.5 µM; LMP1-induced NF-kappaB luciferase reporter cells; 350,000 compounds, 0.69% hits; in the data active = inhibition above about 41%;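 also: 0% = neutral control wells and 100% = reference inhibitor control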
Peg3 prom inh: Peg3 promoter-driven luciferase inhibitors, primary screen, cell-based, HeLa, luciferase luminescence; inhibition, % at 20 µM; 360,000 compounds, 1.7% hits; HeLa PEG-Prom luciferase reporter, overnight; AID 588405, 2011;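 active = inhibition of at least 50% at 20 µM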
TWEAK Fn14 block: inhibitors of TWEAK-Fn14 signaling, primary screen, luciferase reporter cells, uHTS; TWEAK-stimulated Fn14 reporter cells, luciferase luminescence, 8 h; inhibition, % at 10 µM; 360,000 compounds, 2% hits; in the data active = inhibition above about 50%
TROY NFkB inh: inhibitors of TROY-driven NF-kB signaling, primary screen, Q293 LMP1-TROYcd cells, NF-kB luciferase, uHTS; Q293 LMP1-TROYcd NF-kB luciferase reporter, 4 h; 360,000 compounds, 0.98% hits; inhibition, % at 10 µM; AID 1347056, 2019;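 active = compounds whose plate-normalised and pattern-corrected inhibition of the luciferase reporter signal at the single screening dose is 50% or more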
HIF-2a block: HIF-2a reporter inhibitors, primary screen, luminescence, 786-0 RCC cells; 786-0 RCC cells HIF-2a reporter, luciferase luminescence, overnight; 360,000 compounds, 0.72% hits; inhibition, % at 18.8 µM;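 active = inhibition of the luminescence signal of 40% or more relative to plate controls, in a single-dose primary screen at 18.75 µM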
TRPM1 prom inh: inhibitors of MITF-dependent TRPM1 promoter reporter, primary screen, cell-based, SK-MEL-5, single point, luciferase | inhibition, % at 12.5 µM | AID 488899, 2010 | SK-MEL-5 TRPM1 promoter luciferase, 24 h | 330,000 compounds, 0.83% hits;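 active = mean inhibition across replicates of 60% or more, whatever share of single replicates reaches that level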
Mdm2-MdmX confirm: retested Mdm2-MdmX interaction blockers, confirmation, cell-based, luminescence, single concentration, set 2; shares compounds with HIF-2a block; SaOS-2 split-luciferase Mdm2/MdmX complementation; inhibition, % at 8 µM; 740 compounds, 99% hits;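 active = mean inhibition of the luminescence signal across two replicates at or above 26 percent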
Target sequence (O15151 whole entry, looked up): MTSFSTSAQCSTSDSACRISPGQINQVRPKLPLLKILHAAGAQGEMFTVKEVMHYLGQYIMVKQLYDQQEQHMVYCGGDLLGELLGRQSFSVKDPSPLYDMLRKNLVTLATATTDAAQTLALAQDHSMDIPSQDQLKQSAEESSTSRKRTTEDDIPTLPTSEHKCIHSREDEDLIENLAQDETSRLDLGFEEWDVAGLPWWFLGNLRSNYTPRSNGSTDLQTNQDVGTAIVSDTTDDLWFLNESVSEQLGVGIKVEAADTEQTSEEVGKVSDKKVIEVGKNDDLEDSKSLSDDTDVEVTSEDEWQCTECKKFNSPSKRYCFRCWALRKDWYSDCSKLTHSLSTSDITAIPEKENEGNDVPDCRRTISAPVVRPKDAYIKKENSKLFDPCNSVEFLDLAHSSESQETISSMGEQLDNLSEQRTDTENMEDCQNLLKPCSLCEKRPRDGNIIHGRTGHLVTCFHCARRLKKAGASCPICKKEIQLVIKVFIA
Target sequence (Q00987 whole entry, looked up): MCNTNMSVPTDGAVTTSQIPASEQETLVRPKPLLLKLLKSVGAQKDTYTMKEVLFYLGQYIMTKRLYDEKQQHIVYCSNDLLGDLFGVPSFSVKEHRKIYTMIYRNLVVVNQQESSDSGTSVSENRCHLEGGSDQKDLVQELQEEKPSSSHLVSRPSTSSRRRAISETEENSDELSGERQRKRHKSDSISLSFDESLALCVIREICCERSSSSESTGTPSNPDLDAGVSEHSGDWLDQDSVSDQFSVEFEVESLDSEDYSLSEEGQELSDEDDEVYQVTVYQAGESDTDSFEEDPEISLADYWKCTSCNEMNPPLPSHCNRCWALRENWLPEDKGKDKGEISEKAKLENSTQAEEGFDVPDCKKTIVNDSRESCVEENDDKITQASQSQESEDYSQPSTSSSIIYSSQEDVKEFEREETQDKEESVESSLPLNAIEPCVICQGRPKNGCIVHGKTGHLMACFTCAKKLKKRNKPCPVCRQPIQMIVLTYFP
HIF-2a inh conf: HIF-2a reporter inhibitor retest, confirmation, luminescence, 786-0 RCC cells | 1,800 compounds, 56% hits | HIF-2a luciferase reporter luminescence, overnight | shares compounds with HIF-2a block | inhibition, % at 18.8 µM;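 active = mean inhibition across four replicates of at least 40 percent at the single tested concentration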
HIF-1a counter: HIF-1a luciferase reporter signal reduction – MiaPaCa-2 cells, single concentration, counter-screen for HIF-2a inhibitor project, confirmation. MiaPaCa-2 HIF-1a luciferase reporter, desferoxamine, overnight. inhibition, % at 18.8 µM. AID 651589, 2012. 1,800 compounds, 72% hits. shares compounds with HIF-2a block;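 active = mean inhibition of the reporter signal across four replicates at the single tested dose of 50% or more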
Numbers without * were called inactive; . = not tested or not shown; ! = not active in a repeat.

SMILES	EBV LMP1 NFkB	Peg3 prom inh	TWEAK Fn14 block	TROY NFkB inh	HIF-2a block	TRPM1 prom inh	Mdm2-MdmX confirm	HIF-2a inh conf	HIF-1a counter
O=C(CN1C(=O)c2ccccc2S1(=O)=O)c1ccc(Cl)cc1Cl	79.2*	16.3	104.6*	86.9*	54.9*	87.0*	.	82.4*	89.8*
CCOc1cc(/C=C\[N+](=O)[O-])ccc1OCC(=O)N1CCOCC1	14.5	78.1*	49.8	15.0	82.6*	93.9*	.	88.3*	84.9*
O=C(c1ccc2c(c1)OCO2)N1CCN(CCN2C(=O)c3cccc4cccc(c34)C2=O)CC1	-1.0	-3.1	-11.4	-11.6	6.3	-25.8	.	.	.
O=C(Cn1cc(/C=C\[N+](=O)[O-])c2ccccc21)Nc1ccccc1	18.8	91.5*	-1.4	6.3	95.8*	91.1*	.	25.1	106.3*
COc1cc(OC)cc(-c2nnc(Nc3nc4c(F)cccc4s3)o2)c1	0.9	-18.3	0.0	-1.6	71.6*	7.3	.	84.5*	-23.1
O=S(=O)(O)c1ccc2c(c1)C(C(Cl)(Cl)Cl)OC(C(Cl)(Cl)Cl)O2 (stereo not drawn)	-1.7	-5.7	8.6	-2.3	0.9	15.0	.	.	.
Cc1ccnc(N/C=C(/NC(=O)c2ccccc2)C(=O)N/N=C\c2ccc(F)cc2)n1	58.4*	15.9	100.5*	80.2*	66.5*	41.5	.	68.7*	87.6*
CC(C)(C)c1ccc(-c2noc(CCC(=O)Nc3cccnc3)n2)cc1	78.3*	-202.1	36.2	58.1*	92.0*	79.0*	.	96.4*	-3.5
CS(=O)(=O)N(CC(=O)N1CCc2ccccc2C1)c1ccccc1Br	-5.4	24.1	3.4	7.7	10.2	-8.0	.	.	.
COc1ccc(Cl)cc1CNC[C@H]1O[C@@H](n2cnc3c(=O)[nH]c(N)nc32)[C@H](O)[C@@H]1O	.	13.1	-1.2	6.3	13.4	.	.	.	.
O=[N+]([O-])/C=C/c1cn(Cc2ccccc2)c2ccccc12	2.3	55.2*	22.5	-9.9	42.6*	19.3	.	71.0*	105.2*
CCN(CC)C(=O)C1=C(C)N(CCCN2CCCC2=O)C(=O)C(CC(=O)NC2CC2)C1 (stereo not drawn)	-4.1	-3.7	-10.0	-6.4	4.9	.	.	.	.
O=S(=O)(/C(=C/c1ccc(C(F)(F)F)cc1)c1nc2ccccc2[nH]1)c1ccccc1	-6.6	106.2*	62.9*	14.9	89.9*	90.5*	.	98.9*	107.1*
CCOC(=O)c1sc(NC(=O)c2cc3c(s2)CCC(C)C3)nc1C (stereo not drawn)	-0.1	24.2	-22.6	6.9	48.2*	71.5*	.	45.1*	-2.7
O=C(N/N=C/c1ccc([N+](=O)[O-])s1)c1cccc(Br)c1	32.5	39.6	10.5	-3.0	12.0	82.3*	63.2*	.	.
O=C(Nc1cccc(F)c1)Nc1nnc([C@@H]2O[C@H](CO)[C@@H](O)[C@H]2O)s1	.	12.0	8.6	4.1	7.9	.	.	.	.
CS(=O)(=O)c1ccc(C(=O)OCC(=O)NCc2cccs2)cc1[N+](=O)[O-]	-1.1	108.1*	91.9*	24.3	83.2*	85.3*	.	23.8	4.3
Cc1ccc(S(=O)(=O)n2ccc3c(OCCOCCSCC(NC(=O)OC(C)(C)C)C(=O)O)cccc32)cc1 (stereo not drawn)	5.9	26.7	-6.7	32.6	17.0	4.5	.	.	.

Assay outcomes: PubChem, several laboratories
